# Assay outcomes: PubChem BioAssay, National Center for Advancing Translational Sciences (NCATS)
# PGK inhibitor: qHTS Assay to Find Inhibitors of Phosphoglycerate Kinase; Phosphoglycerate kinase, glycosomal (Trypanosoma brucei brucei), P07378; PGK/GAPDH coupled, Kinase-Glo luminescence, 60 min; Potency, µM (top dose mostly 57.5 µM), without a hit: at the highest dose activity change, negative = inhibition, most hits filed as inhibitors; 0.043% of 380,000 active; note: potency is the fitted concentration of half-maximal effect; nearly all actives have a fitted effect of over 60% in size
#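 Recombinant glycosomal PGK reaction used 1,3-bisphosphoglycerate generated in-well by GAPDH (100nM final) in 100mM TEA pH 7.6, 5mM MgCl2, 0.01% Tween-20. After 60 minutes at room temperature, ATP was read by Kinase-Glo Plus luminescence end-point.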
# Tb PFK inh: qHTS Assay to Find Inhibitors of T. brucei phosphofructokinase; ATP-dependent 6-phosphofructokinase (Trypanosoma brucei brucei), O15648; T. brucei PFK, ADP-Glo luminescence; Potency, µM (titrated, usually from 57.5 µM), for inactives: at the top dose activity, negative = inhibition, actives largely listed as inhibitors; 0.17% of 330,000 active;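 note: potency is the fitted concentration of half-maximal effect; 0% = uninhibited 1x PFK enzyme wells and -100% = no-enzyme wells; nearly all actives have a fitted effect of over 60% in size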
# Target sequence (O15648 whole entry, looked up): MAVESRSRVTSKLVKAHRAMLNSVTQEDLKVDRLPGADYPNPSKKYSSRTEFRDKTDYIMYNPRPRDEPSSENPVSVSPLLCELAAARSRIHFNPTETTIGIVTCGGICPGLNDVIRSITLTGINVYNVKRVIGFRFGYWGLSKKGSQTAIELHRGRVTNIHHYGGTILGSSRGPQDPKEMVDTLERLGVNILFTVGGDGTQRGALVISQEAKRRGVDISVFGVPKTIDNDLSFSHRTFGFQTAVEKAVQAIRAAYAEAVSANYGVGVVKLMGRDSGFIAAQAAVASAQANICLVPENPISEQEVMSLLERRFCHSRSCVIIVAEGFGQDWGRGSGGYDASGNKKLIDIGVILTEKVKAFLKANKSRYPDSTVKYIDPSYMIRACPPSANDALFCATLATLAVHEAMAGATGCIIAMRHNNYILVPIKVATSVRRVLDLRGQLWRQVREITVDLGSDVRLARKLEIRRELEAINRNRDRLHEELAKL
#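 1.25 nM PFK with 0.5 mM F6P and 0.1 mM ATP in 0.1 M TEA pH 8.0, 5 mM MgCl2, incubated 45 min at room temperature; ADP measured by ADP-Glo luminescence; compounds titrated up to 57 uM.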
# Pin1 inh: qHTS Assay to Find Inhibitors of Pin1; 0.009% of 390,000 active; Pin1 FP peptide displacement, HiFluor488, 10 min; Potency, µM (series often up to 115 µM), for the others: at the top dose activity, negative = inhibition, hits mostly inhibitors; active = well fitted inhibition curve with a large enough effect in the polarisation, with a control signal flat, not every such curve was filed as active; inconclusive = small, poorly fitted or top-dose-only effect, or effect the other way, or a change in a side signal; inactive = no such curve, though single readings can be large or run the other way; the % refers to the polarisation; note: potency is the fitted concentration of half-maximal effect
# PI5P4Ka inh: qHTS for Inhibitors of phosphatidylinositol 5-phosphate 4-kinase (PI5P4K). max response, %. PI5P4Kalpha enzyme, ADP-Glo luminescence, 60 min; hits give low values. Phosphatidylinositol 5-phosphate 4-kinase type-2 alpha (Homo sapiens), P48426. 1.2% of 330,000 active. AID 652105, 2013; active = max response of -50% or lower; inconclusive = between -30% and -50%; inactive = -30% or higher; note: value at the top dose of about 77 µM
#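 Human PI5P4Kalpha with substrate in 0.038 M HEPES pH 7.4, 0.28 mM EGTA, 0.1% CHAPS, 5% DMSO; reaction started with 5 microM ATP (final), 60 min at room temperature. ADP formed read by ADP-Glo luminescence.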
# PI4K2A block: qHTS for small molecular inhibitors of PI4K2A; purified PI4K2A, ADP-Glo luminescence, 1 h; hits give low values; AID 1346378, 2018; activity change, negative = inhibition, % at 76.9 µM; 0.13% of 420,000 active; Phosphatidylinositol 4-kinase type 2-alpha (Homo sapiens), Q9BTU6; in the data active = activity change below about -50%; inconclusive = mostly about -30% to -49%;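 note: -100% = wells without enzyme as full effect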
#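 In this quantitative HTS, ADP production by PI4K2A was quantified luminescently after 1 h at ambient temperature; 100 microM adenosine served as plate-quality control.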
# Starred values were filed as active, the others as inactive; i = inactive; ? = inconclusive; nt = no result shown; [ ] = another dose, or the depositor's remark. The full list was thinned out, with hits kept by preference. Unless noted, calls come from the whole dose curve; as a rule, active = well fitted curve in the direction sought with a large enough effect; inconclusive = small, poorly fitted or top-dose-only effect, or another doubt; inactive = no such curve, though single readings can be large; an effect the other way counts as inactive or inconclusive. Unless noted, % is set by controls: 0 for no effect and ±100 for the full control effect.
SMILES,PGK inhibitor,Tb PFK inh,Pin1 inh,PI5P4Ka inh,PI4K2A block
O=S1(=O)C=CCN1Cc1cn(Cc2ccccc2)nn1,nt,nt,nt,nt,1.9
COC[C@@H](OC(C)=O)[C@H]1OCc2ccccc2[C@@H]1/C=C/c1ccccc1,nt,nt,nt,nt,-3.8
CN(C)C/C=C/C(=O)Nc1cccc(-c2c[nH]c3ncnc(Oc4ccc(NC(=O)CC(=O)Nc5ccc(F)cc5)cc4F)c23)c1,i,9.6%,15.2%,-50.3*,-4.0
N#CC(=Cc1ccc(O)cc1)C(N)=C(C#N)C#N,-7.7%,-5.3%,32.3%,-69.5*,-7.1
COc1ccccc1C(=O)NC(=O)CSc1nnc(SC)s1,-3.8%,3.5%,25.9%,6.1,4.8
O=C(c1ccccc1)N1CCN(c2nc(-c3cccs3)nc3ccccc23)CC1,nt,nt,8.8%,nt,nt
Cc1nc2c(nc1C)C(=O)c1ccccc1C2=O,-1.5%,nt,11.7%,-0.3,-56.0*
COc1cc(/C=C2\SC(=Nc3ccccc3OC)NC2=O)ccc1O,-7.2%,0.9%,82.5%,?,-5.4
COc1cc2c(cc1OC)C(=O)CC2,nt,nt,nt,nt,-1.8
Cc1ccc2c3c(cccc13)-c1ccccc1C2=O,-2.1%,0.0%,?,19.8,5.0
Cc1ccc(/C=C/C(=O)Nc2ccc(S(N)(=O)=O)cc2)o1,-4.9%,-21.4%,9.8%,-54.4*,-3.8
COc1ccc(C(C(=O)N(C)C2CCCC2)N(Cc2ccc(F)cc2)C(=O)c2csc(N3CCOCC3)n2)cc1OC (stereo not drawn),nt,nt,nt,nt,0.4
O=C(O)c1cccc2c1C(=O)c1ccccc1-2,18.0%,1.3%,-2.4%,-3.7,-4.4
CN(C)c1ccc(C=c2c3cc(O)ccc3n3c2cc(-c2ccccc2)[n+]3C)cc1,i,nt,129.7%,-53.7*,?
N/C(=N/OC(=O)c1ccccc1Cl)c1nonc1N,?,1.3%,-9.3%,-24.4,-53.5*
Oc1c(Br)cc(/C=N/NC(=S)NCc2ccco2)cc1Br,-4.8%,-0.3%,-1.7%,-74.5*,1.4
CCN1C(=O)[C@H]2[C@@H](c3ccc(-c4ccc(Cl)c(Cl)c4)c(OC)c3)N[C@@](C)(C(=O)OC)[C@H]2C1=O,-11.5%,0.0%,-7.1%,-60.0*,3.8
O=C(O)c1cccc(Cn2c(Cl)c(/C=N/Nc3ccccc3)sc2=O)c1,3.1%,-6.1%,20.3%,-63.8*,-1.4
O=C(c1ccco1)N1CCNCC1,nt,nt,nt,nt,0.2
C/C=C/c1ccc(O)c(OC)c1,-3.1%,3.3%,-0.1%,-0.4,1.9
Oc1cc2ccccc2cc1-c1n[nH]c(=S)o1,-1.9%,-2.6%,-6.5%,-73.3*,-12.4
c1ccc(N=Nc2ccc(C3=NCCO3)cc2)cc1,-16.3%,nt,nt,0.0,-51.4*
COc1cccc2c1C(=O)c1c(O)c3c(c(O)c1C2=O)C[C@@](O)(C(=O)CO)C[C@@H]3O[C@H]1C[C@H](N)[C@H](O[C@@H]2CCCCO2)[C@H](C)O1,nt,nt,nt,nt,-15.9
CCOC(=O)C1=C(C)Nc2nc(=S)[nH]n2C1c1ccc(Cl)cc1 (stereo not drawn),-4.5%,3.2%[0.46 µM],-1.0%,-60.0*,-1.5
N/C(Cc1ccc([N+](=O)[O-])cc1)=N\OC(=O)COc1ccccc1Cl,i,2.7%,0.1%,-59.4*,0.5
SMILES,PGK inhibitor,Tb PFK inh,Pin1 inh,PI5P4Ka inh,PI4K2A block
Cc1ccc(Nc2n[nH]c(=S)s2)cc1F,i,nt,?,-75.6*,6.9
CCCCCCOC(=O)NC(=N)c1ccc(NCc2nc3cc(C(=O)N(CCC(=O)OCC)c4ccccn4)ccc3n2C)cc1,nt,nt,nt,nt,-0.7
CN(C)[C@@H]1C(=O)C(C(N)=O)=C(O)[C@@]2(O)C(=O)C3=C(O)c4c(O)cccc4C[C@H]3C[C@@H]12,nt,nt,nt,nt,-2.8
CCCCC[C@H](O)/C=C/[C@H]1C=CC(=O)[C@@H]1C/C=C\CCCC(=O)O,nt,30.1µM*,nt,nt,nt
O=C(O)Cn1c2ccccc2c2n[nH]c(=S)nc21,-2.7%,?,1.3%,-55.9*,-3.5
Cc1coc2c1C(=O)C(=O)c1c-2ccc2c1CCCC2(C)C,-5.1%,-8.2%,nt,-52.0*,-21.9
